Results filed as inconclusive are left out. A call without a number means that no potency is given here. Activity calls are given as the source filed them. Calls follow the shape of the dose curve; as a rule, active = well fitted cell-killing curve with a large enough effect in the repeat runs; inconclusive = weak or mixed curves, or effect the other way; inactive = flat fitted curve, though single readings scatter.
Experiment: qHTS RealTime-Glo MT Cell Viability Assay in HEK293 cells - 8 hour (AID 1224887); also: nearly all actives have a fitted effect of over 50% in size; as to activity change, negative = cytotoxicity: top concentration of the series differs between compounds
Settings: RealTime-Glo luminescence; series mostly up to 76.8 µM
Description: U.S. Tox21 Program National Center for Advancing Translational Sciences [NCATS] NIH Chemical Genomics Center [NCGC] U.S. Environmental Protection Agency [EPA] National Institutes of Environmental Health Sciences [NIEHS] National Toxicology Program [NTP] U.S. Food and Drug Administration [FDA] Tox21 Assay Overview: Measure of cell viability is critical in the cell-base assay. Analysis of cell viability is necessary for the characterization of cell responses to cytotoxic drugs and environmental stress. A RealTime-Glo MT Cell Viability Assay to monitor cell viability in real time of continues cell culture during 40 hours of compound treatment was used to screen Tox21 10K library compounds in Hek293 cells. The RealTime-Glo MT Cell Viability Assay is a nonlytic, homogeneous, bioluminescent method to measure cell viability in real time using a simple, plate-based method. The assay involves adding NanoLuc luciferase and a cell-permeant prosubstrate to cells in culture. Viable cells reduce the proprietary prosubstrate to generate a substrate for NanoLuc luciferase. This substrate diffuses from cells into the surrounding culture medium, where it is rapidly used by the NanoLuc Enzyme to produce a luminescent signal. The signal correlates with the number of viable cells, making the assay well suited for cytotoxicity studies.
Tox21 Assay Protocol Summary: The mixture of Hek293 cell suspension and reagents were dispensed at 600cells/6 ul/well in 1536-well tissue culture treated black solid bottom plates using a Multidrop dispenser. After the assay plates were incubated at a 37 C/5% CO2 incubator for 5 hours, 23 nL of compounds dissolved in DMSO, positive and negative controls was transferred to the assay plate by a pintool work station. The plates were incubated at 37 C for 40 hours. The luminescence intensity were measured at 0h, 8h, 16h, 24h, 32h and 40h time points using ViewLux plate reader during compound treatment.
With C=C1CC[C@@]2(O)[C@H]3Cc4ccc(O)c5c4[C@@]2(CCN3CC2CC2)[C@H]1O5 the Potency was “inactive”. With CC(C)N(Cc1ccccc1)C(=O)C(C)(C)C the Potency was “inactive”. With Cn1c(CCCC(=O)O)nc2cc(N(CCCl)CCCl)ccc21 the Potency was “inactive”. For CCC(C(N)=O)N1CCCC1=O (stereo not given), the Potency was “inactive”. In the case of Cc1ccc(S(=O)(=O)N[C@@H](CCCCN)C(=O)CCl)cc1, the Potency is reported as “inactive”. With [O-][Br+2]([O-])O the Potency was “inactive”. With CC[C@@H](CO)NC(=O)[C@@H]1C=C2c3cccc4c3c(cn4C)C[C@H]2N(C)C1 the Potency was “inactive”. In the case of N=C(N)[Se], the Potency is reported as “inactive”. In the case of Cc1cccc2sc3nncn3c12, the Potency is reported as “inactive”. With CCC(CC)(CNC(=O)CCCO)c1cccc(OC)c1 the Potency was “inactive”. For OCC(Cl)CCl (stereo not given), the Potency was “inactive”. For O=C(O)CBr, the Potency was “inactive”. With C1CN2CCC1CC2 the Potency was “inactive”. With NCC1(CC(=O)O)CCCCC1 the Potency was “inactive”. With CNC(=O)O/N=C(/CSC)C(C)(C)C the Potency was “inactive”. With C#CCOC(=O)/C=C(C)/C=C/CC(C)CCCC(C)C (stereo not given) the Potency was “inactive”. For CC(C)NCC(O)c1ccc([N+](=O)[O-])cc1 (stereo not given), the Potency was “inactive”. With CC(C)(C)C(=O)C(Cl)Cl the Potency was “inactive”. With O=C/C=C/c1ccco1 the Potency was “inactive”. In the case of O=c1[nH]c2ccccc2o1, the Potency is reported as “inactive”. With CCCCS(=O)(=O)Cl the Potency was “inactive”. For O=c1[nH]oc2c1CCNC2, the Potency was “inactive”. In the case of CCCOC(=O)c1cncn1C(C)c1ccccc1 (stereo not given), the Potency is reported as “inactive”. For BrCC1CO1 (stereo not given), the Potency was “inactive”. In the case of O=C(Cl)c1ccccc1, the Potency is reported as “inactive”. With CC(C)(N)Cc1ccccc1Cl the Potency was “inactive”. With Cc1ccc2c(c1)C1CN(C)CCC1N2 (stereo not given) the activity change, negative = cytotoxicity was 1.42% [at 15.8 µM] (inactive). With CCOC(=O)C(Cl)Cc1cc(-n2nc(C)n(C(F)F)c2=O)c(F)cc1Cl (stereo not given) the Potency was 49 µM (active). In the case of C(COCC1CO1)OCC1CO1 (stereo not given), the Potency is reported as “inactive”. In the case of CC(C)(C)c1cc(O)ccc1O, the Potency is reported as “inactive”. For CON(C)C(=O)Nc1ccc(Br)c(Cl)c1, the Potency was “inactive”. With CCCC(C)C1(CC)C(=O)N=C(S)NC1=O (stereo not given) the Potency was “inactive”. In the case of COc1ccc2c(C(=O)c3ccc(Cl)cc3)c(C)n(CC(=O)O)c2c1, the Potency is reported as “inactive”. With O=C(Cl)C(Cl)Cl the Potency was “inactive”. With CCOC(=O)c1ncn2c1CN(C)C(=O)c1c(I)cccc1-2 the Potency was “inactive”. With CC(O)CCl (stereo not given) the Potency was “inactive”. With CCOC(=O)COc1ccc(Cl)cc1Cl the Potency was “inactive”. In the case of C=C(Cl)CCl, the Potency is reported as “inactive”. With CCN[C@@H](C)Cc1ccccc1 the Potency was “inactive”. In the case of CCOC(=O)CC(SP(=S)(OC)OC)C(=O)OCC (stereo not given), the Potency is reported as “inactive”.
Potency is read from the fitted curve at half-maximal effect.
